{
  "source": "PubChem BioAssay (NCI)",
  "note": "About 83,000 compounds went through this panel and 20% of them were active in at least one assay; those are over-represented in the sample as a whole.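 Results are percent growth after 48 hours of single-concentration exposure. 100 means growth as in untreated cells, lower positive values show inhibition; negative values down to -100 show cell death.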 A number with no mark means an inactive call. Active and inactive are the calls of the source.",
  "data": [
    {"test_system": "NCI-H23 lung", "experiment": "NCI-60 one-dose screen, 48 h (100 = growth as untreated, 0 = no growth, -100 = all killed)", "conditions": "10 µM unless noted", "description": "Growth inhibition of the NCI-H23 human Non-Small Cell Lung tumor cell line is measured as a screen for anti-cancer activity. Cells are grown in 96 well plates and exposed to the test compound for 48 hours. Compounds are tested at a single concentration, which is 10^-5 M for most compounds. The reported endpoint is percent growth (GI% or GIPRCNT), where numbers from 0 - 100% represent growth inhibition, and numbers from -100% - 0 represent cell death. For example, a value of 40 represents 60% growth inhibition. A value of 0 means no net growth occurred over the course of the experiment. A value of -40 indicates 40% of cells at the beginning of the experiment died by the end of the experiment. A value of -100 means all cells are dead at the end of the experiment.\nNCI-60 Human Tumor Cell Lines Screen was performed using the standard one-dose NCI protocol, which is described in more detail at https://dtp.cancer.gov/discovery_development/nci-60/default.htm.\nCompounds with GIPRCNT values below 10 were considered active. Activity score was based on GIPRCNT using the following formula: […]\nScore is 0 for GIPRCNT values of 100 or above, 50 for GIPRCNT values of 0, and 100 for GIPRCNT values of -100.", "values": [
      {"smiles": "O=c1[nH]nc(-c2ccccc2)c2sc3ncc(-c4ccc(Br)cc4)n3c12", "growth": "61.6%"},
      {"smiles": "COc1cc(F)c(/C=C/c2cc(/C=C/c3cc(OC)c(OC)cc3F)on2)cc1OC", "growth": "79.4%"},
      {"smiles": "C=CCn1c(-c2ccc(-c3nc4ccc(C)cc4[nH]3)cc2)n[nH]c1=S", "growth": "94.6%"},
      {"smiles": "COc1cc2oc(-c3cccc(C(=O)Nc4ccccc4)c3)cc(=O)c2c(O)c1OC", "growth": "86.9%"},
      {"smiles": "OCc1cnccc1NCCCCOc1ccc(Oc2ccccc2)cc1", "growth": "46.6%"},
      {"smiles": "Cc1ccc(C(=O)/C(=C\\c2ccc([N+](=O)[O-])cc2)S(=O)Cc2ccc(Cl)cc2)cc1", "note": "(stereo not given)", "growth": "41%"},
      {"smiles": "O=C(Nc1ncc(Cc2cc(Cl)ccc2Cl)s1)c1cccs1", "growth": "71.6%"},
      {"smiles": "CCOC(=O)Nc1ccc(-c2ccc3c(c2)NC(=O)/C3=C\\c2ccc[nH]2)cc1", "growth": "47.3%"},
      {"smiles": "O=Cc1cc2ccccc2nc1Oc1ccc(C(F)(F)F)cc1", "growth": "85.3%"},
      {"smiles": "O=C(CCN1CCCC1)Nc1ccc2c(NCc3ccccc3)c3ccccc3nc2c1", "growth": "-29.8% (active)"},
      {"smiles": "CN(CCN(C)c1ccc(C(=N)N)cc1)c1ccc(C(=N)N)cc1", "growth": "86.3%"},
      {"smiles": "N#Cc1c(-c2ccccc2)nc2c(c(-c3ccccc3)nn2-c2ccccc2)c1-c1ccc(O)cc1", "growth": "44.1%"},
      {"smiles": "O=C(CCN1CCCC1)Nc1ccc2c(NCCCc3ccccc3)c3ccccc3nc2c1", "growth": "14.8%"},
      {"smiles": "O=C1c2cccc3c(-c4ccc5c(c4)ncn5C4CCCCC4)ccc(c23)C(=O)N1CCO", "growth": "78.6%"},
      {"smiles": "c1ccc(Cn2cnc3ccc(-c4nc(-c5ccc6c(c5)ncn6C5CCCCC5)cn5ccnc45)cc32)cc1", "growth": "-22.8% (active)"},
      {"smiles": "CCCCCN1C=C/C(=C\\C(=O)N(C)c2ccc(Oc3ccccc3)cc2)c2ccccc21", "growth": "68.4%"},
      {"smiles": "N#C/C(=C\\c1ccc([N+](=O)[O-])s1)c1nc2cc(Br)ccc2s1", "growth": "-27.8% (active)"},
      {"smiles": "COc1cc2nc(-c3ccc(C(F)(F)F)cc3)cc(OCCCN3CCCC3)c2cc1OC", "growth": "57.3%"},
      {"smiles": "Cn1ccnc1C(=O)/C=C/c1ccc(CC(=O)NC2CCCCC2)cc1", "growth": "61.9%"},
      {"smiles": "CC(=O)c1cc2c(N)c(C(=O)Nc3cccc4ccncc34)sc2nc1C", "growth": "102%"},
      {"smiles": "Oc1ccc(OCCOc2ccc(O)cc2)cc1", "growth": "57.2%"},
      {"smiles": "Nc1n[nH]c2cccc(C#Cc3cccc(C(=O)Nc4cccc(C(F)(F)F)c4)c3)c12", "growth": "54%"},
      {"smiles": "N#C/C(=C\\c1cccc(C#N)c1)c1ccccc1", "growth": "101%"},
      {"smiles": "Cc1cc(C(=O)/C=C/c2ccc[nH]2)ccc1-n1ccc(C(F)(F)F)n1", "growth": "89.5%"},
      {"smiles": "COc1ccc(Cc2cnc(NC(=O)c3ccc4c(c3)OCCO4)s2)cc1", "growth": "18.8%"},
      {"smiles": "CCOC(=O)CCN(CC(C)C)C(=S)Nc1ccccc1", "growth": "98.8%"},
      {"smiles": "CC(C)(C)[Si](C)(C)OC1[C@@H](O[Si](C)(C)C(C)(C)C)[C@@H](CNC(=O)NC(=O)CCl)O[C@H]1n1cnc2c(NC(=O)Nc3ccccc3)ncnc21", "note": "(stereo not given in full)", "growth": "-93.3% (active)"},
      {"smiles": "O=C(Cc1ccccc1)NNc1nc(Cl)nc(N2CCN(C(c3ccccc3)c3ccccc3)CC2)n1", "growth": "83%"},
      {"smiles": "O=S(=O)(NCCNc1nccc(-c2c(-c3cccc(F)c3)nc3sccn23)n1)c1ccccc1", "growth": "56.1%"},
      {"smiles": "COc1ccc(C(=O)c2cc(C)c(OC)c(C)c2)c(OC)c1OC(=O)C(Cl)Cl", "growth": "29.2%"},
      {"smiles": "COCc1cnccc1NC1CCCCCC1", "growth": "103%"},
      {"smiles": "COc1cccc2c1c1nc3cc(C)c(C)cc3nc1n2CCN(C)C", "growth": "18.4%"},
      {"smiles": "CN(C)CC(O)c1ccc(/C=C/c2ccc(Cl)cc2)cc1", "note": "(stereo not given)", "growth": "33.5%"},
      {"smiles": "N#CC(C(=O)/C(=N/NC(=O)c1ccccc1O)C(C#N)c1ccccc1)c1ccccc1", "note": "(stereo not given)", "growth": "55.5%"},
      {"smiles": "COc1cccc(-c2cc(C(=O)Nc3ccc(/C=C/c4ccc(OC5CCN(C)CC5)cc4)cc3)ccc2OC)c1", "growth": "12.6%"},
      {"smiles": "COc1cc2nc(-c3ccc(C(F)(F)F)cc3)cc(OCCCN3CCOCC3)c2cc1OC", "growth": "56.5%"},
      {"smiles": "Cc1nc(N)nc(N[C@@H](C)c2nc3cccc(NCc4ccc(C(=O)NO)cc4)c3c(=O)n2-c2ccccc2)n1", "growth": "63.9%"},
      {"smiles": "O=C(/C(=C\\c1ccc([N+](=O)[O-])cc1)S(=O)Cc1ccc(Cl)cc1)c1ccc(Cl)cc1", "note": "(stereo not given)", "growth": "84.5%"},
      {"smiles": "CCCCOc1ccc(/C(C)=N/Nc2cc(C)nc3ccc(Br)cc23)cc1", "growth": "90.7%"},
      {"smiles": "CCCCCOc1ccc(/C=N/Nc2cc(C)nc3ccc(Cl)cc23)cc1", "growth": "62.5%"}
    ]}
  ]
}
